For 82 molecules, inhibition results are on record in PubChem BioAssay AID602399 (Sanford-Burnham Center for Chemical Genomics, 2012).

In all, about 360,000 compounds went through this assay and about 2,800 (0.78%) were called active. The full list was thinned out, with actives kept by preference. Unmarked numbers belong to inactive results. Rule as the data show it: active = inhibition above about 26%; inactive = the rest.

This test relates to Nicotinate-nucleotide adenylyltransferase NadD (Staphylococcus aureus N315). Briefly: S. aureus NadD enzyme activity blockers – biochemical, colorimetric, uHTS, primary screen (AID 602399). The following applies: purified NadD enzyme, colorimetric absorbance read-out; at 20 µM; hits give high values.
As to `CCc1[nH]nc(C(=O)N2CCCC(CO)(Cc3ccc(F)cc3F)C2)c1C` (configuration not stated), the inhibition was 1.03%.

With `Cc1ccc(-n2c(=O)cc(N3CCN(Cc4ccccc4)CC3)[nH]c2=O)cc1`, the inhibition was 4.3%.

In the case of `COc1ccc(CC(=O)Nc2sc(Cc3ccccc3)c(C)c2C(N)=O)cc1`, the inhibition was -6.77%.

In the case of `C/C=C(/C)C(=O)OC1Cc2c(ccc3ccc(=O)oc23)OC1(C)C` (configuration not stated), the inhibition is -4.64%. Take `O=C(Cc1csc(Nc2nc(=S)[nH]c3ccccc23)n1)NCCCN1CCN(c2cccc(Cl)c2)CC1`: the inhibition is 43.9% (active).

In the case of `Cc1cccc(CCNS(=O)(=O)c2ccc3c(c2)NC(=O)CO3)c1`, the inhibition was -0.563%.

`CCC(=C/c1sc2ccc3ccccc3c2[n+]1C)/C=C1\Sc2ccc3ccccc3c2N1C`: the inhibition was 38.9% (active). Then `COc1ccc(C(=O)c2c(C)c(CCC#N)n3ccccc23)c(OC)c1`, with -8.39%; and `S=c1[nH]nc(NCCc2ccccc2)s1`, with 6.24%. On to `CCCNC(=O)c1cnc(-c2ccccc2)nc1-c1ccccc1`, for which the inhibition was -3.59%.

Consider `O=C1NC[C@H](Cc2ccc(O)cc2)N(C[C@H]2CCCN2C[C@H](Cc2ccccc2)N2C[C@H](Cc3ccccc3)N(CCc3ccccc3)C(=O)C2=O)C1=O`, for which the inhibition was 24%. Then `O=C(Nc1ccccc1)c1cc2ccccc2[nH]1`, with 1.14%; and `O=C(NNc1c2ccccc2nc2ccccc12)c1cc2ccccc2cc1O`, with 50.6% (active). Then `O=C1CC2(CCCC2)Oc2ccc(Cl)cc21`, with -1.24%; and `Cc1c2cnn(-c3ccccc3)c(=O)c2c(C)n1CCCC(=O)N1CCN(C)CC1`, with 4.17%.

In the case of `C[C@H]1CN([C@@H](C)CO)C(=O)c2cc(-c3ccccc3F)cnc2O[C@H]1CN(C)C(=O)C1CCOCC1`, the inhibition is -1.92%. On to `COc1ccc(NC(=O)N(C)C[C@@H]2OCc3cn(nn3)CCCC(=O)N([C@H](C)CO)C[C@H]2C)c(OC)c1`, for which the inhibition is -0.14%. Then `Cc1cc(=O)[nH]c(SCc2ccc(Cl)cc2)n1`, with -4.15%; and `c1ccc2c(c1)OCCOCCOCCO2`, with 1.98%. Regarding `Cc1ccc(NC(=O)COc2ccc(-n3ccnc3)cc2)cc1Cl`, the inhibition is -3.03%. `COc1ccc(OC)c(C(=O)c2coc3ccc(OC)cc23)c1`: the inhibition was -4.74%. Then `Cc1cc(Br)cn2c(Cc3ccsc3)c(-c3ccc(C#N)cc3)nc12`, with -0.162%; and `O=C(NCC1CCCCC1)NCC1CCCCC1`, with 2.72%; and `Cc1ccc(C(=O)Oc2coc(CSc3nnc(NC(=O)c4cccs4)s3)cc2=O)cc1C`, with 58.4% (active).

`Cc1ccc(NC(=O)N2CCC(c3nc4c(nnn4Cc4c(F)cccc4Cl)c(=O)[nH]3)CC2)cc1`: the inhibition was 22.9%. Regarding `CCCn1nnnc1NC(=O)COc1ccc(Cl)cc1C`, the inhibition is 8.48%.

Take `Cc1cc(NC(=O)COC(=O)/C=C/c2ccc(C)o2)no1`: the inhibition was -5.17%. Then `O=C(O)CCCC(=O)N1N=C(c2ccco2)CC1c1ccco1` (configuration not stated), with 2.35%; and `CC1CC(C)CN(C(=O)CCNC(=O)Cn2cnc3ccccc3c2=O)C1` (configuration not stated), with -4.11%. Then `CCn1c(SCC(=O)N/N=C/c2ccccc2OCC(=O)O)nnc1-c1ccc(C(C)(C)C)cc1`, with 5.5%; and `Cc1ccc(N2C(=O)C3N=NN(CC(=O)N4N=C(c5cccc6ccccc56)CC4c4ccccc4)C3C2=O)cc1` (configuration not stated), with 45.4% (active); and `Cc1ccc(C(=O)Nc2c(C#N)c(C)c(C)n2Cc2ccccc2)cc1`, with -7.87%. For `CC(C)NC(=O)NC(=O)COC(=O)c1ccc(NC(=O)CC#N)cc1`, the inhibition is 0.78%.

As to `O=C(COC(=O)c1cc(=O)[nH]c2ccccc12)NCc1cccc(Cl)c1`, the inhibition is 0%. Then `COC(=O)c1ccc(-n2cnc3ccccc32)nc1`, with -5.95%; and `C[C@H]1CC[C@]2(O[C@@H](CCO)C[C@@H](O)[C@@H]2O)O1`, with 0.758%; and `O=C(COC(=O)CCCNC(=O)c1ccc(Cl)cc1)Nc1cc(Cl)ccc1Cl`, with -4.1%. For `CC(C)C(c1nnnn1C1CCCC1)N1CCN(c2ccccc2F)CC1` (configuration not stated), the inhibition was -3.03%. Then `COc1ccc(Cc2nc3ccc(C(=O)NCC4CCOCC4)cc3o2)cc1OC`, with 0%. As for `COc1ccc(/C=C(\C#N)C(=O)NCCCn2ccnc2)cc1`, the inhibition was -0.938%. Then `CC(=O)C1=C(C)NC2=C(C(=O)CC(C)(C)C2)C1C` (configuration not stated), with -0.177%; and `NNC(=O)c1ccc(COCC(F)(F)C(F)F)cc1`, with 0.345%; and `COc1ccc(C(=O)Nc2cccc(/C=C(/CCC(=O)O)c3nc4ccccc4s3)c2)cc1`, with 35.2% (active).

As to `CC(OC(=O)c1ccccc1N1C(=O)C2C3CCC(C3)C2C1=O)C(=O)c1ccccc1` (configuration not stated), the inhibition is -5.61%. Then `O=C(O)CC/C(=C\c1cc2c(cc1Br)OCO2)c1nc2ccccc2s1`, with 7.94%; and `O=C(NCCc1cccc(F)c1)C1CC(O)CN1C(=O)Nc1ccccc1` (configuration not stated), with 0.207%; and `CC1CCN(C(=S)NC2CC3CCC2C3)CC1` (configuration not stated), with 1.51%.

Turning to `CCOc1ccc2nc(N3CCCN(C(=O)Nc4ccccc4C)CC3)c(C#N)cc2c1`, the inhibition is 36.8% (active). In the case of `CN1/C(=c2/s/c(=C3/C(=O)N(c4ccccc4)NC3=Nc3ccccc3)n(C)c2=O)C(C)(C)c2ccccc21`, the inhibition was 57.3% (active). Then `CC(C)C(NC(=O)c1c(F)cccc1F)C(=O)NCc1ccncc1` (configuration not stated), with -4.3%. In the case of `O=c1[nH]c(CSc2ncc(-c3ccc(F)cc3)n2Cc2ccco2)nc2ccccc12`, the inhibition is 1.31%. Then `Cc1ccc(/C=C/C(=O)O)cc1S(=O)(=O)N1CCC(Cc2ccccc2)CC1`, with -2.42%. Then `O=C(CNS(=O)(=O)c1ccc(Br)s1)N1CCN(C(=O)c2ccco2)CC1`, with -0.302%; and `C=CCOc1cccc(C2C(C(=O)c3ccc(C)o3)=C(O)C(=O)N2c2nnc(C)s2)c1` (configuration not stated), with 12.2%; and `CCOc1ccc(-c2cn(S(=O)(=O)c3cccc4nsnc34)nc2N)cc1`, with -0.18%. Then `COC(=O)c1ccc(COC(=O)c2cnccn2)cc1`, with -0.176%. Take `O=C(NCCCCc1ccccc1)C1CC(c2ccc([N+](=O)[O-])cc2)=NO1` (configuration not stated): the inhibition is -8.64%. Turning to `O=C(N/N=C/c1ccoc1)c1ccc(Cl)cc1Cl`, the inhibition was -0.584%.

As for `Cc1ccc(C(=O)N(CN2CCCC2=O)c2ccc(F)cc2)cc1`, the inhibition was -3.99%.

On to `COc1ccccc1-n1c(=S)[nH]c2c(sc(=S)n2-c2ccc(C)cc2C)c1=O`, for which the inhibition was 26.4% (active). Then `Oc1ccc(-c2cccc(-c3ccc(O)cc3)c2)cc1`, with 0.612%; and `CCOc1ccc(CCN2C(=S)N([C@@H](CC(C)C)CN3CCC[C@@H]3CN3C(=S)NC[C@@H]3Cc3ccc(O)cc3)C[C@@H]2CC(C)C)cc1`, with 26.6%.

Regarding `NC(CSC(c1ccccc1)(c1ccccc1)c1ccc(-c2ccccc2)cc1)C(=O)O` (configuration not stated), the inhibition is 43.5% (active). As for `CC1CCN(C(=O)Cn2cc(C(=O)c3ccco3)c3ccccc32)CC1`, the inhibition is 3.46%. Then `Cc1ccc(-c2nc(-c3cccnc3)sc2CC(=O)Nc2ccc(C)c(Cl)c2)cc1`, with 30.9% (active); and `Cc1ccc(NC2CCCN(C(=O)CCC3(C)CC3)C2)cc1C` (configuration not stated), with -4.9%. As to `Cc1ccc(NC(=O)CCNC(=O)c2ccc([N+](=O)[O-])cc2)cc1S(=O)(=O)N1CCOCC1`, the inhibition is 0.847%.

Consider `N#C/C(C(=O)N1CCOCC1)=C1/SC(Cc2ccc(F)cc2)C(=O)N1c1ccccc1` (configuration not stated), for which the inhibition is 5.64%. Then `COCCNC(=O)/C(C#N)=C/c1cccc(OCc2ccccc2)c1`, with -8.65%. Then `CCC(c1nnnn1Cc1ccco1)N(Cc1cc2cc(OC)ccc2[nH]c1=O)C1CCCCC1` (configuration not stated), with 31.2% (active); and `O=C1c2cccc(OCC(=O)N3N=C(c4cccs4)CC3c3ccc(F)cc3)c2CCN1Cc1ccccc1` (configuration not stated), with 26.5%; and `CSCC[C@H](NC(=O)NCCc1ccc(F)cc1)C(=O)O`, with -3.24%. Then `CCCCCOc1ccc(/C=C/C(=O)NCCc2nc3ccccc3[nH]2)cc1OC`, with 0.224%; and `CC(=O)N1CCc2ccc(N)cc21`, with -3.06%.

`NC(c1csc(NC(=O)Nc2ccccc2Oc2ccccc2)n1)c1ccccc1Cl` (configuration not stated): the inhibition is 40.7% (active). With `COc1ccc(Cc2nnc(NC(=O)Cc3cccs3)s2)cc1`, the inhibition was 32.5% (active). Then `CNC(=O)c1ccc(CN(C)C(=O)c2cc(C3CC3)nc3c2cnn3C(C)C)cc1`, with 2.58%; and `CCOC(=O)C(C)n1nc(-c2ccccc2)c2ccccc2c1=O` (configuration not stated), with 4.56%; and `O=C(N/N=C/c1ccccn1)c1cccc(NC(=O)c2ccc(Cl)cc2)c1`, with 6.47%. Then `CN(Cc1nc2ccc(F)cc2[nH]1)Cc1nc(CC2CC2)no1`, with -3.27%.

Take `CCOC(=O)C1=C(C)Nc2sc(C(=O)c3ccc(Br)cc3)c(N)c2C1c1ccc(C(=O)OC)cc1` (configuration not stated): the inhibition was 33.6% (active). Then `C=CCOc1ccc(/C=C/C(=O)OCC(=O)NCC2CCCO2)cc1` (configuration not stated), with 0.0871%.

Usually inhibition stands for the relative decrease from the control value, in per cent.
